The panel holds about 83,000 compounds, 20% with a hit somewhere; the sample as a whole holds those more often.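 Treatment: one concentration, 48 hours, 96-well format. Scoring: percent growth, with anything below 10 considered active.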 A number with no mark means an inactive call. Active and inactive are the calls of the source.
Experiments:
Experiment in all cases: NCI-60 one-dose screen, 48 h (100 = growth as untreated, 0 = no growth, -100 = all killed)
Settings in all cases: 10 µM unless noted
[1] = system: NCI-H23 lung
[2] = system: NCI-H226 lung
[3] = system: NCI-H322M lung
[4] = system: HOP-62 NSCLC
[5] = system: NCI-H460 lung
[6] = system: HOP-92 NSCLC
[7] = system: NCI-H522 lung
[8] = system: A549/ATCC NSCLC
[9] = system: 786-0 renal
[10] = system: COLO 205 colon
[11] = system: DU-145 prostate
[12] = system: K-562 leukemia
[13] = system: MALME-3M melanoma
[14] = system: MDA-MB-231 breast
[15] = system: RXF 393 renal
[16] = system: SF-268 CNS
[17] = system: SF-295 CNS
[18] = system: SF-539 CNS
[19] = system: UACC-257 melanoma
[20] = system: M14 melanoma

| SMILES | growth [1] | growth [2] | growth [3] | growth [4] | growth [5] | growth [6] | growth [7] | growth [8] | growth [9] | growth [10] | growth [11] | growth [12] | growth [13] | growth [14] | growth [15] | growth [16] | growth [17] | growth [18] | growth [19] | growth [20] |
| --- | --- | --- | --- | --- | --- | --- | --- | --- | --- | --- | --- | --- | --- | --- | --- | --- | --- | --- | --- | --- |
| CN(C)CCCn1c2c(c3ncccc3c1=O)C(=O)c1ccccc1-2 | 54.8% | 54.1% | 44.1% | 51.9% | 11.6% | 70.9% | 34.4% | 42% | 52.2% | 20.4% | 39.3% | 24.7% | 61.9% | 63.6% | 57.3% | 42.3% | 50.7% | 21% | 72.8% | 48.6% |
| COC(=O)CNC(=O)[C@H](Cc1ccccc1)NCc1ccncc1 | 101% | 109% | 101% | 97.3% | 108% | 103% | 84.5% | 85.6% | 105% | 109% | 105% | 89.1% | 95.7% | 105% | 112% | 107% | 99% | 102% | 84.4% | 105% |
| O=C1/C(=C/c2cccs2)SC(=S)N1CCCN1CCOCC1 | 96.7% | 95.5% | 94.7% | 111% | 99% | 23% | 71.5% | 93.2% | 92.7% | 111% | 92% | 85.4% | 84.3% | 82.7% | 99.6% | 102% | 102% | 92.7% | 93.9% | 93.4% |
| CCN(CC)c1nc(SCc2ccccc2Cl)ncc1C | 103% | 81.8% | 121% | 93.1% | 106% | 56% | 99% | 95% | 106% | 112% | 109% | 97.7% | 115% | 80.3% | 99.6% | 113% | 97.3% | 129% | 106% | 114% |
| O=C1c2cc(Cl)ccc2S(=O)(=O)c2c(NCCCNCCO)nc3ccccc3c21 | 25.7% | 27.4% | 73.8% | 42.3% | 22.5% | -66% (active) | -77.1% (active) | 43.3% | 2.5% (active) | -81.2% (active) | -24.7% (active) | 0.0837% (active) | -81.4% (active) | -70.7% (active) | -36.5% (active) | 31.8% | 40.6% | -18% (active) | 10.3% | -37.9% (active) |
| CCN(CC)c1ccc(/C=C/C(=O)c2ccc(Nc3nc(Nc4ccccc4)nc(Nc4ccccc4)n3)cc2)cc1 | 62.5% | 63.8% | 62.4% | 50.8% | 24.8% | 24.2% | 46.8% | 37.6% | 61.8% | 27.9% | 51.6% | 22.5% | 43.2% | 52.8% | 10.6% | 62.1% | 1.72% (active) | 61.2% | 73.1% | 54.1% |
| COc1ccc(/C=N/C2=C(C#N)C(c3cccc(Cl)c3)c3c(ccc4ccccc34)O2)cc1 (stereo not given) | 53.5% | 36% | 62.7% | 49.5% | 16.8% | 44.8% | 3.61% (active) | 44.9% | 19.8% | 31.3% | 55.7% | 11.1% | 44.5% | 38% | 26.5% | 45.9% | 21.8% | 7.29% (active) | 62.6% | 15.6% |
| CC1=NN(c2nc(SCC(=O)Nc3nc4ccc(C)cc4s3)nc(-c3ccccc3)c2C#N)C(=O)C1 | 105% | 89.4% | 96.7% | 86.4% | 100% | 85% | 91.1% | 107% | 100% | 118% | 113% | 94.7% | 101% | 106% | 94.9% | 97.2% | 103% | 90.3% | 113% | 109% |
| CS(=O)(=O)C1=CN(CCO)C(=O)N2CCCN=C12 | 95.7% | 96.6% | 93.1% | 92.4% | 102% | 101% | 94.8% | 98.7% | 99.5% | 97.8% | 105% | 118% | 96.2% | 98.6% | 106% | 97.2% | 105% | 102% | 105% | 98.9% |
| CCCCCCCCn1ccc2cc(NC(=O)Cn3cc(CN4CCCCC4)nn3)ccc21 | 75% | 79.4% | 17.6% | 58.6% | -50.6% (active) | 38.1% | 10.3% | 25.2% | -68.5% (active) | -80% (active) | 52.2% | -13.5% (active) | -88.3% (active) | -37.1% (active) | -72% (active) | 21.3% | -66.5% (active) | -42.3% (active) | -49.5% (active) | -79.8% (active) |
| Cc1nc2c(=O)[nH]c(SCC(=O)Nc3cccc(F)c3)nc2[nH]c1=O | 100% | 98.8% | 106% | 98.9% | 102% | 99.9% | 96.1% | 106% | 103% | 111% | 109% | 101% | 105% | 101% | 106% | 102% | 103% | 101% | 98.9% | 96.1% |
| COc1ccccc1Nc1nc2c(s1)C1=CC[C@H]3[C@@H]4CC[C@H]([C@H](C)CCCC(C)C)[C@@]4(C)CC[C@@H]3[C@@]1(C)CC2 | 93.3% | 103% | 101% | 95.9% | 108% | 90.8% | 106% | 103% | 114% | 106% | 103% | 102% | 101% | 103% | 117% | 102% | 108% | 104% | 110% | 101% |
| O=C(NCc1ccccc1)Nc1ccccc1CNc1nc(Nc2ccc(OCCN3CCCC3)cc2)ncc1Cl | 85.4% | 109% | 109% | 86.2% | 39.4% | 83.8% | 108% | 97.5% | 46.7% | 112% | 78.4% | 64.5% | 90.7% | 97% | 79.4% | 83.2% | 95.5% | 92.4% | 102% | 99.7% |
| O=C(COc1ccc(-c2nc3ccccc3[nH]2)cc1)N=Nc1c(O)[nH]c2ccc(Cl)cc12 | 87.3% | 97% | 101% | 99.9% | 30.7% | 93% | 93.6% | 99% | 46% | 53.3% | 91.9% | 2.09% (active) | 93.3% | 84.6% | 88.2% | 99.3% | 91.2% | 93.3% | 104% | 87% |

Source: PubChem BioAssay (NCI)
